We go through 40 compounds from PubChem BioAssay (NCATS).

Records with an inconclusive call do not appear. Values without a mark were called inactive. The source made the active and inactive calls. Calls come from the whole dose curve; as a rule, active = well fitted cell-killing curve with a large enough effect; inconclusive = small, poorly fitted or top-dose-only effect, or effect the other way; inactive = flat fitted curve, though single readings scatter.
% is set by controls: 0 for no effect and ±100 for the full control effect; potency is the fitted concentration of half-maximal effect.

The experiment deals with CAOV3. As to the kind of experiment: Primary qHTS to identify gynecologic anti-cancer compounds using libraries of approved drugs and bioactive compounds (AID 1345084). Note: nearly all actives have a fitted effect of over 55% in size. The following applies: Gynecologic cancer cell panel viability, ATPlite luminescence, 48 h; series mostly up to 57.5 µM; activity change, negative = cytotoxicity: at the top concentration. From the text:
National Center for Advancing Translational Sciences [NCATS] Assay Overview: Chemotherapeutic drug responses vary from cancer to cancer and from patient to patient. These variations could be caused by a number of factors including patient genomic background, tumor mutations, tumor heterogeneity, and aspects of drug treatment. Chemotherapeutic drug resistance is also a common issue and can lead to ineffective treatment and patient death. Here we have profiled the cell killing effects of thousands of compounds to characterize the responses in three gynecological cancers, identify cancer-selective compounds, and understand the diversity of responses to these compounds from pan-cancer suppressors to single cell line selective compounds. In this assay, we screened a 7,914 compound drug library that included approved drug and bioactive compounds in six ovarian, three cervical, and […] placental cancer cell lines using the ATPlite assay for cell viability. […] The cervical cancer cell lines included HeLa, Ca Ski, and C-33 A. The placental cancer cell lines included JEG-3. HEK 293T cells were used as the control cell line to determine the selectivity index. ATPlite is a luminescence based assay reliant on the conversion of a luciferase substrate to light in the presence of ATP. As a cytotoxic compound will suppress growth and decrease the number of cells, the concentration of ATP will decrease, and less light signal will be detected in the well.
Assay Protocol Summary: 1,000 cells in 4 uL of media were dispensed into white, solid bottom 1536-well plates using a Multidrop Combi (Thermo Scientific). The Assay plates were incubated for 16 hours at 37 C with 5% CO2 in assay plates, followed by the addition of 23 nL of DMSO or drug dissolved in DMSO. Each compound was assayed in five concentrations (0.092, 0.46, 2.3, 11.5, and 57.5 uM), using the automated Wako 1536 Pin Tool workstation and incubated at 37 C with 5% CO2 48 hours. 4 uL of ATPlite, the ATP monitoring reagent, was then added to the each well of the assay plates using the Multidrop Combi reagent dispenser followed by incubation for 15 minutes at room temperature. The resulting luminescence was measured using the ViewLux plate reader.
As for `CCCCCCCC/C=C\CCCCCCCCN`, the “activity change, negative = cytotoxicity” value was 3.86%.
On the same count and under the same terms, the value for `Nc1nc(N)c(-c2ccccc2)s1` was 26%; that for `CN(Cc1ccc(C(C)(C)C)cc1)Cc1cccc2ccccc12` was 13.2%.
On the same count and under the same terms, then `CC(C)(C)NCC(O)COc1cccc2c1C[C@H](O)[C@H](O)C2` (stereo not given in full), with 22%.
Take `O=C(Nc1ncc([N+](=O)[O-])s1)c1cccs1`: the “activity change, negative = cytotoxicity” value was -6.96%.
On the same count and under the same terms, the value for `CN(C)CCOC(=O)C(c1ccccc1)C1(O)CCCC1` (stereo not given) was 11.9%; that for `CCN(CC)CCNC(=O)c1cc(Br)c(N)cc1OC` was 16.7%; that for `CC(=O)Nc1ccc(OC(=O)c2ccccc2OC(C)=O)cc1` was 9.6%.
Take `Nc1ccc(C(=O)NCC(=O)O)cc1`: the “activity change, negative = cytotoxicity” value was 22.7%.
Same read-out and setting: the value for `COc1cc(C(=O)NCc2ccc(OCCN(C)C)cc2)cc(OC)c1OC` was -4.4%; that for `COc1cc(N)c(Cl)cc1C(=O)NC1CCN(Cc2ccccc2)CC1` was -2.46%.
`O=C(O)Cc1csc(-c2ccc(Cl)cc2)n1`: the “activity change, negative = cytotoxicity” value was 0.0267%.
Still for that read-out and setting: the value for `CCCCN1C[C@H](O)[C@@H](O)[C@H](O)[C@H]1CO` was -2.39%.
As to `CO[C@H]1C=CO[C@@]2(C)Oc3c(C)c(O)c4c(O)c(c(/C=N/N5CCN(C)CC5)c(O)c4c3C2=O)NC(=O)/C(C)=C\C=C[C@H](C)[C@H](O)[C@@H](C)[C@@H](O)[C@@H](C)[C@H](OC(C)=O)[C@@H]1C`, the “activity change, negative = cytotoxicity” value was -18.6%.
Still for that read-out and setting: then `O=C(c1ccc(F)cc1)C1CCN(CCn2c(=S)[nH]c3ccccc3c2=O)CC1`, with 0%.
As for `CC(CNC1CCCCC1)OC(=O)c1ccccc1` (stereo not given), the “activity change, negative = cytotoxicity” value was -12.3%.
With `C[N+]1(CC2COC(c3ccccc3)(C3CCCCC3)O2)CCCCC1` (stereo not given), the “activity change, negative = cytotoxicity” value was -29.6%.
Same read-out and setting: the value for `O=C(Nc1ccc([N+](=O)[O-])cc1)Nc1ccc([N+](=O)[O-])cc1` was -0.738%; that for `CCCCCCCCCCCCSCCOCCO` was -1.97%.
Same read-out and setting: the value for `C#C[C@]1(O)CC[C@H]2[C@@H]3CCC4=Cc5oncc5C[C@]4(C)[C@H]3CC[C@@]21C` was -13.5%; that for `NC(=O)c1ccccc1O` was 16.8%.
Still for that read-out and setting: then `CC(C)Nc1cccnc1N1CCN(C(=O)c2cc3cc(NS(C)(=O)=O)ccc3[nH]2)CC1`, with 10.5%; and `O=C1C(CCS(=O)c2ccccc2)C(=O)N(c2ccccc2)N1c1ccccc1` (stereo not given), with -6.01%.
Consider `Cc1cccc(C)c1NC(=O)CN1CCCCCC1`, for which the “activity change, negative = cytotoxicity” value is 28.4%.
`N#C/C(=C1\SCC(c2ccccc2Cl)S1)n1ccnc1` (stereo not given): the “activity change, negative = cytotoxicity” value is 9.15%.
As for `OCc1ccccn1`, the “activity change, negative = cytotoxicity” value was 9.19%.
Still for that read-out and setting: the value for `CC(C)[C@@H]1CC[C@@H](C)CC1=O` was -6.2%.
Take `CCOc1ccccc1C(N)=O`: the “activity change, negative = cytotoxicity” value is 0%.
The same measure, in the same setting: then `Cc1cc(-c2ccccc2)nnc1NCCN1CCOCC1`, with 25.7%.
Consider `C=C1c2cccc(O)c2C(O)=C2C(=O)[C@]3(O)C(O)=C(C(N)=O)C(=O)[C@@H](N(C)C)[C@@H]3[C@@H](O)[C@H]12`, for which the “activity change, negative = cytotoxicity” value was -0.26%.
Consider `C[C@@H](O)[C@H]1C(=O)N2C(C(=O)O)=C(S[C@@H]3CN[C@H](CNS(N)(=O)=O)C3)[C@H](C)[C@H]12`, for which the “activity change, negative = cytotoxicity” value is 12.3%.
In the case of `CCCc1ncc(C[n+]2ccccc2C)c(N)n1`, the “activity change, negative = cytotoxicity” value was -14.3%.
Still for that read-out and setting: the value for `CCOC(=O)Nc1ccc2c(c1)N(C(=O)CCN1CCOCC1)c1ccccc1S2` was 14.3%; that for `c1ccc(-c2nc[nH]c2-c2ccccc2)cc1` was -4.97%; that for `COP(=O)(OC)OC(c1ccc(Cl)cc1)P(=O)(OC)OC` (stereo not given) was -1.88%.
As for `COc1cc(C(=O)N2CCCCCCC2)cc(OC)c1OC`, the “activity change, negative = cytotoxicity” value is 1.77%.
In the case of `CN(C)C(=O)Nc1ccc(Cl)c(Cl)c1`, the “activity change, negative = cytotoxicity” value was -14.6%.
With `NC(N)=NN=C(/C=C/c1ccc([N+](=O)[O-])o1)/C=C/c1ccc([N+](=O)[O-])o1`, the Potency was 6.31 µM (active).
In the case of `COc1ccc(C(=O)c2ccccc2O)c(O)c1`, the “activity change, negative = cytotoxicity” value was -10.1%.
For `Cc1ccc(-c2ncc(Cl)cc2-c2ccc(S(C)(=O)=O)cc2)cn1`, the “activity change, negative = cytotoxicity” value is 5.15%.
